# According to the supplement of paper PMC12350171:
# Structures can show the parent of a compound that is named as a salt.
# Test system: Haemophilus parainfluenzae
# Assay: growth AUC normalised to DMSO control (fraction of control); higher = less growth inhibition, active = hit call of the paper
# Settings: 20 µM;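 active = AUC significantly below DMSO controls by Student t-fit with adjusted P under 0.01; inactive = not significantly reduced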
# How it was run: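 Three biological replicates were carried out, with OD578 read hourly for 24 h. Before inoculation at a starting OD578 of 0.01, pathogens were passaged anaerobically twice; plates were pre-reduced mGAM containing 20 μM compound and 1% DMSO, sealed with breathable membranes, and the Haemophilus parainfluenzae medium carried added hemin and NAD. Area under each growth curve was calculated by the trapezoidal rule up to the exponential-to-stationary transition and normalised to DMSO controls on the same plate.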
row,SMILES,growth AUC normalised to DMSO control
1,O=C(O)c1cccnc1Nc1cccc(C(F)(F)F)c1 [Niflumic acid],1.02 (inactive)
2,CN1CCC(OC(c2ccccc2)c2ccccc2)CC1 [Diphenylpyraline hydrochloride],0.996 (inactive)
3,NCC[C@H](O)C(=O)N[C@@H]1C[C@H](N)[C@@H](O[C@H]2O[C@H](CN)[C@@H](O)[C@H](O)[C@H]2O)[C@H](O)[C@H]1O[C@H]1O[C@H](CO)[C@@H](O)[C@H](N)[C@H]1O [Amikacin hydrate],0.0269 (active)
4,Fc1ccc([C@@H]2CCNC[C@H]2COc2ccc3c(c2)OCO3)cc1 [Paroxetine hydrochloride],0.998 (inactive)
5,CC(C)(C(=O)O)c1ccc(C(O)CCCN2CCC(C(O)(c3ccccc3)c3ccccc3)CC2)cc1 (stereo not given) [Fexofenadine hydrochloride],1.01 (inactive)
6,CC(C)NCC(O)COc1cccc2[nH]ccc12 (stereo not given) [Pindolol],1.05 (inactive)
7,Cc1ccccc1OCC(O)CO (stereo not given) [Mephenesin],0.93 (inactive)
8,Clc1ccc(COC(Cn2ccnc2)c2ccc(Cl)cc2Cl)c(Cl)c1 (stereo not given) [Miconazole],0.997 (inactive)
9,CC[C@H](C)C(=O)O[C@H]1C[C@@H](C)C=C2C=C[C@H](C)[C@H](CC[C@@H]3C[C@@H](O)CC(=O)O3)[C@H]21 [Lovastatin],0.984 (inactive)
10,Nc1c2c(nc3ccccc13)CCCC2 [Tacrine hydrochloride],1.01 (inactive)
11,Cc1c(N(C)C)c(=O)n(-c2ccccc2)n1C [Amidopyrine],1.01 (inactive)
12,COC(=O)[C@@H]1[C@H]2C[C@H]3c4[nH]c5ccccc5c4CCN3C[C@@H]2CC[C@@H]1O [Yohimbine hydrochloride],0.971 (inactive)
13,CCC(=O)OCC(=O)[C@@]1(OC(=O)CC)[C@@H](C)C[C@H]2[C@@H]3CCC4=CC(=O)C=C[C@]4(C)[C@@]3(Cl)[C@@H](O)C[C@@]21C [Beclomethasone dipropionate],0.969 (inactive)
14,Cc1oncc1C(=O)Nc1ccc(C(F)(F)F)cc1 [Leflunomide],0.978 (inactive)
15,NC(=O)c1cccnc1 [Nicotinamide],1.04 (inactive)
16,CC(=O)N[C@@H](CS)C(=O)O [Acetylcysteine],1.07 (inactive)
17,CCN(CC)CCOC(=O)C1(c2ccc([N+](=O)[O-])cc2)CCCC1 [Nitrocaramiphen hydrochloride],1.01 (inactive)
18,N=C(N)N1CCc2ccccc2C1 [Debrisoquin sulfate],0.978 (inactive)
19,COC1=C(OC)C(=O)C(CCCCCCCCCCO)=C(C)C1=O [Idebenone],1.04 (inactive)
20,COc1ccc(CC2c3cc(OC)c(OC)cc3CC[N+]2(C)CCC(=O)OCCCCCOC(=O)CC[N+]2(C)CCc3cc(OC)c(OC)cc3C2Cc2ccc(OC)c(OC)c2)cc1OC (stereo not given) [Atracurium besylate],1.06 (inactive)
21,CN1CCN(C2=Nc3ccccc3Oc3ccc(Cl)cc32)CC1 [Loxapine succinate],0.969 (inactive)
22,Nc1ccc(O)c(C(=O)O)c1 [Mesalamine],1.05 (inactive)
23,CC1(C)O[C@@H]2C[C@H]3[C@@H]4CCC5=CC(=O)CC[C@]5(C)[C@@]4(F)[C@@H](O)C[C@]3(C)[C@]2(C(=O)CCl)O1 [Halcinonide],1 (inactive)
24,Cc1ncc([N+](=O)[O-])n1CC(C)O (stereo not given) [Secnidazole],0.937 (inactive)
25,Nc1nc(N)c2nc(-c3ccccc3)c(N)nc2n1 [Triamterene],0.935 (inactive)
26,NCCCCCC(=O)O [Aminocaproic acid],1.1 (inactive)
27,CC1CCc2c(N3CCC(O)CC3)c(F)cc3c(=O)c(C(=O)O)cn1c23 (stereo not given) [Nadifloxacin],0.0309 (active)
28,CC[C@H]1OC(=O)[C@H](C)[C@@H](O[C@H]2C[C@@](C)(OC)[C@@H](O)[C@H](C)O2)[C@H](C)[C@@H](O[C@@H]2O[C@H](C)C[C@H](N(C)C)[C@H]2O)[C@](C)(O)C[C@@H](C)C(=O)[C@H](C)[C@@H](O)[C@]1(C)O [Erythromycin],0.028 (active)
29,O=C(O)COCCN1CCN(C(c2ccccc2)c2ccc(Cl)cc2)CC1 (stereo not given) [Cetirizine dihydrochloride],0.943 (inactive)
30,CC1(C)S[C@@H]2[C@H](NC(=O)Cc3ccccc3)C(=O)N2[C@H]1C(=O)O [Benzylpenicillin sodium],0.0512 (active)
